This note sets out measurements from PubChem BioAssay AID1347043 (National Center for Advancing Translational Sciences (NCATS), 2019).

Among all 76,000 compounds or so, about 1,900 (2.5%) were called active. Not shown: some 5% with an inconclusive outcome. Only a selection was taken, and actives are over-represented in it overall. A number with no mark means an inactive call. The call rests on the fitted dose curve; in most records, active means well fitted inhibition curve with a large enough effect; inconclusive means small, poorly fitted or top-dose-only effect; inactive means flat fitted curve, though single readings scatter.
On the % scale 0 is the no-effect control and ±100 the full control effect.

Sequence of Luciferin 4-monooxygenase (Photinus pyralis) (P08659 whole entry, looked up): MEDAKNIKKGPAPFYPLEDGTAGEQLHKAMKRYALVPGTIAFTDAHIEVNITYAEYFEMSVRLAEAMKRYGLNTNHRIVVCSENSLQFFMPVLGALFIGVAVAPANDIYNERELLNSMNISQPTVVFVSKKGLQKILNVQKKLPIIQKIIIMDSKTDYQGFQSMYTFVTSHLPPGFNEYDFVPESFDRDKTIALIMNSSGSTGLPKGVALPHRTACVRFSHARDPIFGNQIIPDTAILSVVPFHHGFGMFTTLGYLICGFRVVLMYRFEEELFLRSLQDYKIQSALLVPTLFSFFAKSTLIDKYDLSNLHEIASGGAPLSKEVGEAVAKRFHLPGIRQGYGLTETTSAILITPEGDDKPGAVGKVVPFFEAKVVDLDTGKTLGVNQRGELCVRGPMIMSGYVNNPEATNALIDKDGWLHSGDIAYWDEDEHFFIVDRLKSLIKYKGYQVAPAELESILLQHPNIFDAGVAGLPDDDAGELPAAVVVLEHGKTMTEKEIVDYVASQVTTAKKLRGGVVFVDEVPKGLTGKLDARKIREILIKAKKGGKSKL

The test addresses Luciferin 4-monooxygenase (Photinus pyralis) (UniProt P08659). The test can be described thus: Firefly luciferase inhibition profiling of diverse chemical library using quantitative high-throughput screening. Further: nearly all actives have a fitted effect of over 65% in size. The following applies: purified P. pyralis luciferase, luminescence, biochemical; series mostly up to 115 µM; activity change, negative = inhibition: at the top concentration. The source says: Firefly (Photinus pyralis) luciferase is one of the most commonly used transcriptional reporters for a number of reasons. It is considered one of the more dynamically responsive reporters - that is, responsive to changes in reporter transcription - as it requires no post-translational modifications and is enzymatically active directly after protein synthesis (Wood, 1998). Additionally, the half-life of the luciferase protein is short relative to other reporter-gene products (Wood, 1995). Whereas reporters with long half-lives potentially allow for increased signal due to accumulation of reporter-gene product, once accumulated in the cell, dynamic changes in reporter-gene expression may be difficult to detect(Fan and Wood, 2007; Almond et al., 2004). It has been shown that wild-type P. pyralis luciferase has a half-life of approximately four hours in mammalian cells (Thompson et al., 1991). Firefly luciferase reporter-gene assays are also generally considered one of the most sensitive assay types (Wood, 1995; Wood, 1998). Although light produced in a bioluminescence reaction is of lower intensity than that produced during fluorescence emission, this is offset by little to no background light inherent to luminescent assays. Thus the luciferase reporter can be expressed at much lower levels than fluorescent proteins while still providing robust signal. However, it was initially observed, in 1991, by Thompson et al., that compounds that resemble the substrates of firefly luciferase (FLuc) can act as competitive inhibitors of the enzyme, and that these compounds, upon interaction with luciferase in the cell, can actually stabilize the protein and increase its half-life. Accumulated intracellular FLuc protein can be measured as an increase in luminescence signal, upon addition of detection reagents (which contain high concentrations of FLuc substrates) commonly used in high-throughput screening. In cell-based reporter gene assays that use FLuc as the reporter gene to quantitate the potential influence of a given compound against the target biology, this apparent increase in luminescence can mistakenly be interpreted as identification of a compound that is active against the target of interest. FLuc inhibitory compounds that stabilize the FLuc protein will give an identical read-out, making it difficult to distinguish compounds that are active against the target from those active against FLuc. In summary, the results generated here constitutes a valuable resource for the scientific community and provides insight on identifying compounds with inhibitory activity for the commonly-used reporter, firefly luciferase. References: -Almond, B., Zdanovsky, A., Zdanovskaia, M., Ma, D., Stecha, P., Paguio, A., Garvin, D., and Wood, K. (2004). Introducing the Rapid Response Reporter Vectors. Promega Notes 87, 18-22. -Fan, F., and Wood, K.V. (2007). Bioluminescent assays for high-throughput screening. Assay Drug Dev Technol 5, 127-136. -Thompson, J.F., Hayes, L.S., and Lloyd, D.B. (1991). Modulation of firefly luciferase stability and impact on studies of gene regulation. Gene 103, 171-177. -Wood, K.V. (1998). The chemistry of bioluminescent reporter assays. Promega Notes 65, 14-20. -Wood, K.V. (1995). Marker proteins for gene expression. Curr Opin Biotechnol 6, 50-58.
Reagents: 50mM Tris acetate, pH 7.5; 10mM Mg acetate; 10uM D-luciferin (Sigma #L9504); 10uM ATP; 0.01% Tween-20; 0.05% BSA; 10nM P. pyralis luciferase (Sigma #L9506) Control compounds used were two known firefly luciferase inhibitors (compounds (2) and (5) in Auld et al., 2010), and DMSO. Assay Summary: Three microliters containing firefly luciferase substrates in buffer (final concentrations: 50mM Tris acetate, pH 7.5, 10mM Mg acetate, 0.01% Tween-20, 0.05% BSA, 10uM D-luciferin, and 10uM ATP) are dispensed into each well of a Greiner white, solid-bottom 1536-well format plate using a flying reagent dispenser (FRD). […]
As to `COc1ccc(CCC(=O)N2CCC(c3n[nH]c(=O)n3-c3ccc(C)cc3)CC2)cc1`, the “activity change, negative = inhibition” value is 8.18%.
As to `Cc1nn(-c2ccc(C(C)(C)C)cc2)c(C)c1[C@@H]1C=C[C@@H](NC(=O)c2ccco2)C1`, the Potency was 14.1 µM (active).
As to `COC(=O)[C@@H]1Cc2c([nH]c3ccccc23)[C@H]2C[C@@H](NCCN3CCOCC3)C[C@@H](c3ccccc3)N21`, the “activity change, negative = inhibition” value is -24.5%.
In the case of `COc1ccccc1-c1cc(-c2cn[nH]c2)c2cncn2c1`, the “activity change, negative = inhibition” value was -6.95% [at 230 µM].
Still for that read-out and setting: the same measure for `Cc1nn(CCC#N)c(C)c1[C@@H]1C=C[C@@H](NS(=O)(=O)c2ccccc2)C1`: 7.12% [at 172 µM].
As to `COCCn1c(CO)nnc1C1CC(NC(=O)c2sc(C)nc2C)C1` (stereo not drawn), the “activity change, negative = inhibition” value is -3.21%.
The same measure, in the same setting: the figure for `Fc1ccc2oc([C@H]3CCN(C4CCOCC4)C3)nc2c1` is -11% [at 230 µM].
As for `COCCc1noc(CC2CCOC3(CCN(C(=O)Nc4ccc5c(c4)OCCO5)CC3)C2)n1` (stereo not drawn), the Potency was 35.5 µM (active).
Regarding `COc1ccc(-c2nc3ccncc3[nH]2)cc1`, the Potency was 31.6 µM (active).
As for `OC1(CN2CCCCC2)CCN(c2nc3ccccc3s2)C1` (stereo not drawn), the Potency was 10 µM (active).
As for `Cc1cc(C(=O)N2CC[C@H](NC(=O)c3cnccn3)C[C@H]2C(=O)N[C@H](Cc2ccccc2)C(N)=O)n(C)n1`, the “activity change, negative = inhibition” value was 0.378%.
The same measure, in the same setting: the figure for `COc1ccc(C(=O)N2CCC(N3CC(OC)C34CCOCC4)CC2)c(OC)c1` (stereo not drawn) is 2.6%; for `COCCn1c(=O)n([C@H]2CCCN(C(=O)c3cc4ccccc4[nH]3)C2)c2ncccc21` it is 8.11%.
On the same count and under the same terms, the same measure for `O=C(NC1CC1)[C@@H]1C[C@H](Oc2cccnc2)CN1C(=O)C1CCC1`: -5.55%; for `Cc1cnc(CCNC(=O)c2ccco2)n1C1CCC1`: -14.4%.
For `Cc1nn2c(c1-c1ccccc1C(C)C)N(C(=O)c1cccc(C#N)c1)CCC2`, the “activity change, negative = inhibition” value was 5.18% [at 172 µM].
Still for that read-out and setting: the figure for `COc1cc(Cl)ccc1C(=O)N1CCC[C@H]1c1nc(-c2ccccc2)no1` is 12.2%; for `COc1cccc(-c2ccc(F)c(C(N)=O)c2)c1OC` it is -15.8%.
Take `COCc1nc(C2CC(NC(=O)c3cc(-c4ccsc4)n[nH]3)C2)cc(=O)[nH]1` (stereo not drawn): the Potency was 28.2 µM (active).
On the same count and under the same terms, the figure for `CC(=O)NC1(C)CCN(Cc2cccc(-c3ccc(C(=O)c4ccccc4)cc3)c2)C1` (stereo not drawn) is 39.8 µM (active).
For `COc1ccc(C)cc1NC(=O)Cn1nc2n(c1=O)CCCC2`, the “activity change, negative = inhibition” value is -4.41%.
In the case of `CCn1c(CN(C)C)nnc1C1CCN(Cc2ccc(-n3ccnc3)cc2)CC1`, the “activity change, negative = inhibition” value was -2.73%.
The same measure, in the same setting: the same measure for `CC(C)CN1CCN(C(=O)c2cc3c(s2)CCN(C(=O)c2ccc(Cl)cc2)C3)CC1`: -6.31%; for `O=C(c1ccoc1)N1CCN(C(=O)c2nnn3c2COC(c2ccc(Cl)cc2)C3)CC1` (stereo not drawn): -1.41%; for `Cc1cc(CN(C)C(=O)c2cc(COc3ccc(F)cc3F)on2)n[nH]1`: -9.52%.
With `Nc1nc(C2CC(NC(=O)CCc3nc4ccc(F)cc4[nH]3)C2)cc(=O)[nH]1` (stereo not drawn), the “activity change, negative = inhibition” value was 1.51%.
The same measure, in the same setting: the same measure for `Cc1ccc(C2Cn3nnc(C(=O)N4CCN(C(=O)COc5cccc(C)c5)CC4)c3CO2)cc1` (stereo not drawn): 7.9%.
The same measure, in the same setting: the figure for `CC(C)C(=O)N1CCCC(c2nc(-c3ccccc3)no2)CCNC(=O)CC1` (stereo not drawn) is -3.93%.
